Data on five molecules can be found in PubChem BioAssay.

Test [1] in a line: growth inhibition of DIPG glioma cells, dose response, cell-based, SU-DIPG-XVII, MIPE5.0, CellTiter-Glo, qHTS (AID 1347060).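 On AC50: cells exposed to compound for 48 hours before viability readout.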 The following applies: SU-DIPG-XVII viability, CellTiter-Glo ATP luminescence.
Test [2] in a line: growth inhibition of DIPG glioma cells, dose response, cell-based, SU-DIPG-XIII, MIPE4.0, CellTiter-Glo, qHTS (AID 1347061; cut-off not given, nearly all actives have AC50 up to about 37 µM;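 further: cells exposed to compound for 48 hours before readout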). The following applies: SU-DIPG-XIII viability, CellTiter-Glo ATP luminescence. A general note: In ATP-based viability assays light output follows the ATP content of the culture.
A short description of test [3]: growth inhibition of DIPG glioma cells, dose response, cell-based, SU-DIPG-IV, MIPE4.0, CellTiter-Glo, qHTS (AID 1347063; cut-off not given, nearly all actives have AC50 up to about 30 µM;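 further: compound exposure lasted 48 hours before the viability readout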). The note with it: SU-DIPG-IV viability, CellTiter-Glo ATP luminescence.
A short description of test [4]: growth inhibition of DIPG glioma cells, dose response, cell-based, SU-DIPG-XIII, MIPE5.0, CellTiter-Glo, qHTS (AID 1347064; cut-off not given, nearly all actives have AC50 up to about 23 µM;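 on AC50: cells exposed to compound for 48 hours before the viability read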). The note with it: SU-DIPG-XIII viability, CellTiter-Glo ATP luminescence.
A short description of test [5]: viability loss in pontine glioma line – cell-based, SU-DIPG-XXV, MIPE5.0, CellTiter-Glo, qHTS, dose response (AID 1347065).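 Further: cells exposed to compound for 48 hours before ATP readout.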 The note with it: CellTiter-Glo ATP luminescence.
Test [6] can be described thus: SU-DIPG-VI glioma cell viability, MIPE4.0 library, CellTiter-Glo luminescence, qHTS (AID 1347066; cut-off not given, nearly all actives have AC50 up to about 30 µM;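 further: cells exposed to compound for 48 hours before readout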). The note with it: CellTiter-Glo ATP luminescence.
Test [7] in a line: JHH-DIPG-1 glioma cell viability, MIPE5.0 library, CellTiter-Glo luminescence, qHTS (AID 1347067).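 Further: cells exposed to compound for 48 hours before readout.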 The following applies: JHH-DIPG-1 glioma viability, CellTiter-Glo ATP luminescence.
Test [8] is described as follows: SU-DIPG-XXV glioma cell viability, MIPE5.0 library, qHTS (AID 1347068; cut-off not given, nearly all actives have IC50 up to about 30 µM). On the technique in general: qHTS replaces the single test concentration by a dilution series.
Test [9] is described as follows: growth inhibition of DIPG glioma cells, dose response, cell-based, JHH-DIPG-1, MIPE4.0, CellTiter-Glo, qHTS (AID 1347062; cut-off not given, nearly all actives have AC50 up to about 27 µM;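 on AC50: cells exposed to compound for two days before readout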). The note with it: JHH-DIPG-1 viability, CellTiter-Glo ATP luminescence.

Each structure is given as a SMILES string. Results filed as inconclusive are left out. Activity calls are given as the source filed them. Unless noted, cut-off not given; nearly all actives show AC50 up to about 26 µM.

As to `C[C@](Cc1c[nH]c2ccccc12)(NC(=O)OC1C2CC3CC(C2)CC1C3)C(=O)NC[C@H](NC(=O)CCC(=O)O)c1ccccc1` (stereo not given in full), the molecule was called inactive in [1], in [2], in [3], in [4], in test [5] and in [6]. Besides, the result in test [7] and in test [8] was inactive.
With `Cc1ccc(C(C)(O)c2nc3ccccc3s2)c(C)c1` (stereo not given), the result in test [1], in [2], in [9], in [4], in test [6] and in [7] was inactive. In [8], the molecule was called inactive.
Broadly, the AC50 is the concentration at which the activity in the assay is half-maximal. As to `Nc1nc(NCCNc2ncc(-n3ccnc3)c(-c3ccc(Cl)cc3Cl)n2)ccc1[N+](=O)[O-]`, the AC50 was 11.8 µM (active) in test [1]; 5.26 µM (active) in test [3]; 13.2 µM (active) in test [4]; 8.33 µM (active) in test [5]; 11.8 µM (active) in [7]. In addition, the molecule was classed as inactive in [2] and in [8].
Regarding `CC(C)C[C@H](CC(=O)O)C(=O)N[C@@H](Cc1c[nH]c2ccccc12)C(=O)N[C@@H](C)c1ccccc1`, the molecule was classed as inactive in test [1], in test [2], in test [9], in test [7] and in test [8]. Also, the AC50 in [5] was 16.6 µM (active).
Turning to `CC1(C)S[C@H]2[C@H](NC(=O)[C@@H](N)c3ccc(O)cc3)C(=O)N2[C@H]1C(=O)O`, the call in test [1], in [5], in test [6], in [7] and in test [8] was inactive. Besides, the half-maximal activity concentration (AC50) in test [2] was 23.5 µM (active); in test [9] it was 1.32 µM (active).
